Test results as given in PubChem BioAssay (NCATS).
Inconclusive results are not listed. The source made the active and inactive calls. Unless noted, the call rests on the fitted dose curve; in most records, active means well fitted curve in either direction with a large enough effect (not every such curve was filed as active); inconclusive means small, poorly fitted or top-dose-only effect, or another doubt; inactive means flat fitted curve, though single readings scatter.

Experiments:
[1] = target: Lysosomal acid glucosylceramidase (Homo sapiens) (UniProt P04062); experiment: Glucocerebrosidase-p2 (AID 348; in the data active means potency below about 10 µM; further: potency means the concentration at half of the fitted maximal effect); details: purified GBA, blue fluorogenic substrate, 40 min
Chain of Lysosomal acid glucosylceramidase (Homo sapiens) (P04062 whole entry, looked up): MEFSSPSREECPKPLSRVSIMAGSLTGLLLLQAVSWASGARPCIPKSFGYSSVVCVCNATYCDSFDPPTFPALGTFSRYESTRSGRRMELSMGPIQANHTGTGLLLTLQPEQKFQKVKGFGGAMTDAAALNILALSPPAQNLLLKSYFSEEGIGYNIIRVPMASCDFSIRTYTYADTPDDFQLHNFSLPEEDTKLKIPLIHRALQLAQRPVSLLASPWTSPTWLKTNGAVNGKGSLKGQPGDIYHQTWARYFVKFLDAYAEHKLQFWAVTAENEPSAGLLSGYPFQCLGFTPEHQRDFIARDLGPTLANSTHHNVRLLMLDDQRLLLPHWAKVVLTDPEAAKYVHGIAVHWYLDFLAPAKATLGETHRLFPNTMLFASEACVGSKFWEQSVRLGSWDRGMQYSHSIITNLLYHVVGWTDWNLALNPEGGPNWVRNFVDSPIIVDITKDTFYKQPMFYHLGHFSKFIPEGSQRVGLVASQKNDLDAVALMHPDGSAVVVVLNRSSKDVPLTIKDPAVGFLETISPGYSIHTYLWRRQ
Summary of the method: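 Compounds titrated from 0.6 nM upwards against 0.2 nM enzyme in pH 5.9 citric acid/KH2PO4, taurocholate, tween-20; blue fluorogenic substrate 80 uM, 40 min room temperature, stopped and read Ex 365/Em 440 for AC50.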

[2] = AP1 Signaling Pathway (AID 357); details: ME-180 AP-1-bla reporter, EGF-induced, beta-lactamase ratio, 5 h; at 7.69 µM (top of the series) unless noted;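 further: ME-180 reporter cells stimulated with EGF at its EC50 level; on the % scale 0 is the no-effect control and ±100 the full control effect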
Summary of the method: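 Cells are seeded overnight, exposed to compound titrations and an EC50 level of EGF for 5 hours at 37 °C, then loaded with CCF4 dye for 2.5 hours. Beta-lactamase activity under the AP-1 element is read as a blue/green ratio.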

[3] = target: Cytochrome P450 1A2 (Homo sapiens) (UniProt P05177); experiment: p450-cyp1a2 (AID 410; calls by dose curve; further: potency means the concentration at half of the fitted maximal effect;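 on activity change, negative = inhibition: -100% = full effect of reference inhibitor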); details: recombinant CYP1A2, luciferin-ME demethylation, luminescence; series mostly up to 11.4 µM
Chain of Cytochrome P450 1A2 (Homo sapiens) (P05177 whole entry, looked up): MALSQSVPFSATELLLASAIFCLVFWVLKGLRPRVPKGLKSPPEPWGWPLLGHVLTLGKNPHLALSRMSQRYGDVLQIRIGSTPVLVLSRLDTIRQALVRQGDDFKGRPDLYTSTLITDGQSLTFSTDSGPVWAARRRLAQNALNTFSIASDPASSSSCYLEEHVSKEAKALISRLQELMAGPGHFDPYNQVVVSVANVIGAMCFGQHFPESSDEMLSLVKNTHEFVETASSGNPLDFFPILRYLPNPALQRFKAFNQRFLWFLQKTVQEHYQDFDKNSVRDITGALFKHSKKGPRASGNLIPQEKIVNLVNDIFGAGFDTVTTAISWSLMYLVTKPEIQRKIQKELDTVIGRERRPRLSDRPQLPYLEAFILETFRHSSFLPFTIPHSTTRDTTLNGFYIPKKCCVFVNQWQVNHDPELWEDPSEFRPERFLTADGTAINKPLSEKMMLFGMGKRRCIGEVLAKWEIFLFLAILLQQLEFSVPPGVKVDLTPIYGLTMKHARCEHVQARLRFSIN
Summary of the method: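 Human CYP1A2 (20nM) demethylated Luciferin-ME at its Km (100uM) in 100mM KPO4. After 10 min compound preincubation, NADPH regeneration ran the reaction 60 min at room temperature. Luciferin was read by luminescence, normalized to 57 uM furafylline.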

[4] = Stat Signaling Pathway (AID 446); details: ME-180 SIE beta-lactamase reporter, IL-6 stimulated, 5 h; at 7.69 µM (top of the series) unless noted;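 further: ME-180 cervical cancer cells given 40 pM IL-6 alongside compound; SIE-controlled beta-lactamase reporter measured as 460/530 nm FRET emission ratio; on the % scale 0 is the no-effect control and ±100 the full control effect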
Summary of the method: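 Screening format detects activators and inhibitors alike: ME-180 SIE-bla cells stimulated at 40 pM IL-6 for 5 hrs with compound, then dual-emission beta-lactamase read at 405 nm excitation.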

[5] = target: Glucocorticoid receptor (Homo sapiens) (UniProt P04150); experiment: GR-GFP Redistribution (AID 450;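 active means compounds whose dose series gives a full or clear partial fitted curve of increased nuclear translocation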; further: potency means the concentration at half of the fitted maximal effect); details: U2OS GR-GFP nuclear translocation, laser cytometry, 2 h
Chain of Glucocorticoid receptor (Homo sapiens) (P04150 whole entry, looked up, the tested form may be a part): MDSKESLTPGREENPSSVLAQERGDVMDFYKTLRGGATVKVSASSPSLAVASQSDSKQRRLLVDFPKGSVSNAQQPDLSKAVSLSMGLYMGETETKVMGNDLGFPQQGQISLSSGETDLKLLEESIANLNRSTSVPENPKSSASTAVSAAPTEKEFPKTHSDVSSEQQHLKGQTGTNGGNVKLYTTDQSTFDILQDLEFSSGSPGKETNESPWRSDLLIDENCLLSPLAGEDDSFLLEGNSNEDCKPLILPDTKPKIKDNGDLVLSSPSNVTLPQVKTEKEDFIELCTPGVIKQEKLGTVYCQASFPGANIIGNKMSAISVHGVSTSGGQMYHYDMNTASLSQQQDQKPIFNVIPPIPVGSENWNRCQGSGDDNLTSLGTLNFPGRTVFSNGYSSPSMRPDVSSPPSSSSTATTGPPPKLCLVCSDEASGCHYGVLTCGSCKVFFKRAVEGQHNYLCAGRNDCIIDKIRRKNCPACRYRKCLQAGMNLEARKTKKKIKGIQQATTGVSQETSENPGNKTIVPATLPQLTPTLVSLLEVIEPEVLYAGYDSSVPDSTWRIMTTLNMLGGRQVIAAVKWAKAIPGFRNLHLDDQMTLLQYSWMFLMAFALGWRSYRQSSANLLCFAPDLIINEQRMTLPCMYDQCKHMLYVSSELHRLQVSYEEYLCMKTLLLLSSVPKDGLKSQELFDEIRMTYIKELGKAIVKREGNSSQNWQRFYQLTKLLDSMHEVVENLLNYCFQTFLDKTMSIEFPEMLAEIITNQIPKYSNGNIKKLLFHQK

[6] = target: Glucocorticoid receptor (Homo sapiens) (UniProt P04150); experiment: GR-EFC Redistribution (AID 451; calls by dose curve; further: potency means the concentration at half of the fitted maximal effect); details: CHO-K1 GR-EFC translocation, beta-gal luminescence, 2 h
Summary of the method: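 CHO-K1 cells expressing nuclear EA and GR-ED fragments of b-gal; compounds titrated up to 46 uM final, 2 h at 37 C. GR nuclear translocation read as complemented b-gal luminescence after 1 h RT detection.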

[7] = target: Mitogen-activated protein kinase 10 (Mus musculus) (UniProt Q61831); experiment: JNK3 AlphaScreen Assay (AID 530); details: JNK3 lysate, c-Jun phosphorylation; series mostly up to 57.1 µM;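 further: kinase came from lysate of stimulated human HepG2 cells; signal reports phosphorylation of biotinylated GST-cJun 1-79 at Ser73 with 10 µM ATP; on the % scale 0 is the no-effect control and ±100 the full control effect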
Summary of the method: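 qHTS format: compounds tested as titrations against IL-1beta/TNF-alpha-activated HepG2 lysate JNK3 with biotin-GST-cJun substrate and 10 uM ATP at room temperature. Loss of anti-phospho-cJun AlphaScreen signal indicates inhibition.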

[8] = target: 3',5'-cyclic-AMP phosphodiesterase 4B (Homo sapiens) (UniProt Q07343); experiment: qHTS Assay for Inhibitors of PDE-IV (AID 607; active means well fitted activation curve with a large enough effect in the main read-out, with a control signal flat, not every such curve was filed as active; further: % of control where 0% means no effect); details: HEK293 ACTOne CNG channel cells, membrane potential fluorescence; series mostly up to 22.9 µM
Chain of 3',5'-cyclic-AMP phosphodiesterase 4B (Homo sapiens) (Q07343 whole entry, looked up): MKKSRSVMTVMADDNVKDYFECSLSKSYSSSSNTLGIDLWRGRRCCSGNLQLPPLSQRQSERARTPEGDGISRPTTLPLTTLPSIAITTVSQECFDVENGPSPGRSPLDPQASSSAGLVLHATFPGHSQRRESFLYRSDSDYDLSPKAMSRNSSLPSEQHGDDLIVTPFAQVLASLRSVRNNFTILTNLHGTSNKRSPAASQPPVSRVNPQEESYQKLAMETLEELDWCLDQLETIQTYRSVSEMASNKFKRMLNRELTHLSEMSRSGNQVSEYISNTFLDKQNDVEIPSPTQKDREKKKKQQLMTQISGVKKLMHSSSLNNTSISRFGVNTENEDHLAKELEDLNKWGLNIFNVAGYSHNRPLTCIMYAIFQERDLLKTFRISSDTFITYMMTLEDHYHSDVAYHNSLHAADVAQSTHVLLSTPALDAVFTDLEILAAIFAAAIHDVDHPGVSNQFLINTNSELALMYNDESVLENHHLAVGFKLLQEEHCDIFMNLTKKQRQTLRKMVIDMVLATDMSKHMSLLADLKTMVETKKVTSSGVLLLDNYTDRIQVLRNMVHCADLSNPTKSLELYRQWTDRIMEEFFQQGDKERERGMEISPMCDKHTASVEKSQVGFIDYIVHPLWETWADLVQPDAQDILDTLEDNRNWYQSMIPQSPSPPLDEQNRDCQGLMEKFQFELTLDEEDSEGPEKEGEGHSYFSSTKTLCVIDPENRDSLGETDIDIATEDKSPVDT
Summary of the method: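 The readout is membrane depolarisation from a cAMP-sensing CNG channel, detected with a potential dye at ex 535/em 590. Cells were HEK293-derived (endogenous PDE-IV) at 1000 cells/well, titrated up to 22.9 uM final.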

[9] = NFAT Signaling Pathway (AID 444); details: Jurkat NFAT-bla M1, carbachol, beta-lactamase ratio, 5 h; at 7.69 µM (top of the series) unless noted;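 further: carbachol stimulus at about its EC50 of 1 µM final; on the % scale 0 is the no-effect control and ±100 the full control effect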
Summary of the method: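 Jurkat cells with NFAT-driven β-lactamase reporter and co-expressed M1 receptor, stimulated with carbachol (final 1 uM, ~EC50), compound titration, 5 h at 37 °C. CCF4 loaded 1 h at RT; 460/530 nm ratio gave %activity and AC50.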

[10] = target: Cytochrome P450 2D6 (Homo sapiens) (UniProt P10635); experiment: qHTS Assay for Inhibitors and Substrates of Cytochrome P450 2D6 (AID 891; active means well fitted curve in the direction sought with a large enough effect; an effect the other way counts as inactive or inconclusive;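 further: luciferin methyl ether substrate demethylated by CYP2D6 with NADPH regeneration; on the % scale 0 is the no-effect control and ±100 the full control effect; nearly all actives have a fitted effect of over 60% in size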); details: recombinant CYP2D6, luciferin-ME EGE luminescence; series mostly up to 11.4 µM
Chain of Cytochrome P450 2D6 (Homo sapiens) (P10635 whole entry, looked up): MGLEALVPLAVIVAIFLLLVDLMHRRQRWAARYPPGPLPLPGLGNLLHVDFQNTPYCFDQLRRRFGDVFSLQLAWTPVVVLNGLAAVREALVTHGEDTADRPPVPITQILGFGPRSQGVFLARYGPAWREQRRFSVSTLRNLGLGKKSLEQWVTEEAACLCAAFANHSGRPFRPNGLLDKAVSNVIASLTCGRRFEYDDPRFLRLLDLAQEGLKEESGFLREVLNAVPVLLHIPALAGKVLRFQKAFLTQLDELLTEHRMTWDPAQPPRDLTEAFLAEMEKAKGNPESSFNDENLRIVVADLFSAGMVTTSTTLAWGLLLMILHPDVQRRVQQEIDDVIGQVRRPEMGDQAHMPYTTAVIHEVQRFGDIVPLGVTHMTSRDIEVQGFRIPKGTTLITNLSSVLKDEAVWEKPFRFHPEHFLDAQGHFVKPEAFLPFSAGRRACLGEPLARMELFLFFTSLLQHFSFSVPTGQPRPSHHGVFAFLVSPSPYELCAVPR
Summary of the method: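 Human CYP2D6 (5 nM) with 30 uM Luciferin-ME EGE (at Km) in 100 mM KPO4, compound preincubated 10 min, then NADPH regeneration system for 60 min at room temperature. Luciferin read by luminescence; normalized to 1.43 uM quinidine.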

[11] = target: Cytochrome P450 3A4 (Homo sapiens) (UniProt P08684); experiment: qHTS Assay for Inhibitors and Substrates of Cytochrome P450 3A4 (AID 884; active means well fitted curve in the direction sought with a large enough effect; an effect the other way counts as inactive or inconclusive; further: potency means the concentration at half of the fitted maximal effect; nearly all actives have a fitted effect of over 50% in size); details: recombinant CYP3A4, Luciferin-PPXE luminescence; series mostly up to 57.1 µM
Chain of Cytochrome P450 3A4 (Homo sapiens) (P08684 whole entry, looked up): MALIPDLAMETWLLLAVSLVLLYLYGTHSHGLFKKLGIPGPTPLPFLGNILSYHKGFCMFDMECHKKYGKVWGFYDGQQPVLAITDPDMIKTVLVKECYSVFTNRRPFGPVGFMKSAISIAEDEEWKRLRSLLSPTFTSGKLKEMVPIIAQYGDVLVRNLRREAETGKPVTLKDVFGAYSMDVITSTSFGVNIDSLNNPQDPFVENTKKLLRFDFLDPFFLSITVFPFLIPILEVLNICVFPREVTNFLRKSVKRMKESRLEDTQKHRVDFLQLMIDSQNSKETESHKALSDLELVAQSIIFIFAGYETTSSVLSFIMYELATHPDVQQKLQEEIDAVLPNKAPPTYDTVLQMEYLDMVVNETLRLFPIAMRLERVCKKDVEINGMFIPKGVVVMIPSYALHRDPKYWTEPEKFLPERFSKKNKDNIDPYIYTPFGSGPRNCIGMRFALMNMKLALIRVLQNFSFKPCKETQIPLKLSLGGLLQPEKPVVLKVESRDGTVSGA
Summary of the method: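 20 nM human CYP3A4 with 25 uM Luciferin-PPXE (at KM) in 200 mM KPO4, preincubated 10 min with compound; NADPH regeneration started a 60 min RT reaction. Luciferin detected by luminescence, normalized to 57 uM ketoconazole as full inhibition.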

[12] = target: Cytochrome P450 3A4 (Homo sapiens) (UniProt P08684); experiment: qHTS Assay for Activators of Cytochrome P450 3A4 (AID 885; active means well fitted curve in the direction sought with a large enough effect; an effect the other way counts as inactive or inconclusive; further: nearly all actives have a fitted effect of over 65% in size); details: recombinant CYP3A4, Luciferin-PPXE luminescence, 60 min; series mostly up to 57.1 µM
Summary of the method: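 Steps: enzyme/substrate mix dispensed; compound added, 10 min RT; NADPH regeneration solution added, 60 min RT; luciferin detection buffer stops reaction; 20 min later luminescence measured.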

[13] = target: Cytochrome P450 2C19 (Homo sapiens) (UniProt P33261); experiment: qHTS Assay for Inhibitors and Substrates of Cytochrome P450 2C19 (AID 899; active means well fitted curve in the direction sought with a large enough effect; an effect the other way counts as inactive or inconclusive; further: potency means the concentration at half of the fitted maximal effect; nearly all actives have a fitted effect of over 60% in size); details: recombinant CYP2C19, luciferin-H EGE luminescence; series mostly up to 11.4 µM
Chain of Cytochrome P450 2C19 (Homo sapiens) (P33261 whole entry, looked up): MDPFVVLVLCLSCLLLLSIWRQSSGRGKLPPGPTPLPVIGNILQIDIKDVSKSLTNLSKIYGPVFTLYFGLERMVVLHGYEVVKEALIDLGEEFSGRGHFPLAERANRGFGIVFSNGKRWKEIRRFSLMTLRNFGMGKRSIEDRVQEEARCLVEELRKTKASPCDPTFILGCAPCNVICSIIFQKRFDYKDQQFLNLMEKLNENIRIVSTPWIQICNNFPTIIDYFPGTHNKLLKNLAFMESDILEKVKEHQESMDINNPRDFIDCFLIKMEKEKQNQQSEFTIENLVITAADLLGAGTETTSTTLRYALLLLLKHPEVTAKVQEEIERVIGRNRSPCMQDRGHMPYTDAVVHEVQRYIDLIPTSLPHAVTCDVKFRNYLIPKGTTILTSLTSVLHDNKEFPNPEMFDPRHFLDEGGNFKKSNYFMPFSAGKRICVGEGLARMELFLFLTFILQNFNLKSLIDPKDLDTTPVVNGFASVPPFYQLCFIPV
Summary of the method: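 Luminescent read-out of luciferin formed from Luciferin-H EGE (10uM, equal to KM). Enzyme 5nM in 50mM KPO4; compound added, 10 min at 37C, then NADPH regenerating system for 60 min at 37C. Full inhibition defined by 57uM ketoconazole.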

O=C(O)C(O)(c1ccc(-c2ccccc2)cc1)c1ccc(-c2ccccc2)cc1
inactive: Potency [1] > 11.4 µM | activity change, negative = inhibition [2] -25.7% | Potency [3] | activity, negative = inhibition [4] -5.5% | Potency [5] > 46 µM | Potency [6] > 9.22 µM | activity change, negative = inhibition [7] 1.15% [at 11.4 µM] | outcome [8]

CC(=O)O/C(=C1/C[C@H]2[C@@H]3CC=C4C[C@@H](OC(C)=O)CC[C@]4(C)[C@@H]3CC[C@]2(C)C1=O)C(F)(F)F
active: Potency [3] 5.01 µM
inactive: Potency [1] > 11.4 µM | activity change, negative = inhibition [2] -23.8% | activity, negative = inhibition [4] -16.9% | Potency [5] > 46 µM | Potency [6] > 9.22 µM | activity change, negative = inhibition [7] -0.565% [at 11.4 µM] | outcome [8]

c1cncc(CNCCN2CCNCC2)c1
inactive: Potency [1] > 11.4 µM | activity change, negative = inhibition [2] 5.14% | Potency [3] | Potency [5] > 46 µM | Potency [6] > 9.22 µM | activity change, negative = inhibition [7] 1.33% [at 11.4 µM] | outcome [8]

N#CS.N=C=S.N=C=S.[Cu].[NH2-].[NH2-].[NH2-].[NH2-].c1ccc2ncccc2c1
inactive: Potency [1] > 11.4 µM | activity change, negative = inhibition [2] -1.15% | activity change, negative = inhibition [9] 0.5% | activity, negative = inhibition [4] -4.61% | Potency [5] > 46 µM | Potency [6] > 9.22 µM | activity change, negative = inhibition [7] 0.42% [at 11.4 µM] | outcome [8]

COC(=O)[C@@H]1c2cc3c(c(O)c2[C@@H](O)C[C@]1(C)O)C(=O)c1c(O)cc2c(c1C3=O)O[C@H]1O[C@@]2(C)[C@@H](O)[C@H](N(C)C)[C@H]1O
inactive: Potency [1] > 11.4 µM | activity change, negative = inhibition [2] -3.96% | activity change, negative = inhibition [9] 6.8% | activity, negative = inhibition [4] -3.22% | Potency [5] > 46 µM | Potency [6] > 9.22 µM | activity change, negative = inhibition [7] -5.17% [at 11.4 µM] | outcome [8]

C[C@@]12CC[C@H]3[C@@H](CC[C@H]4C[C@@H](O)CC[C@]43C)[C@H]1CC[C@@H]2C(=O)C[C@H](O)C(F)(F)F
inactive: Potency [1] > 11.4 µM | activity change, negative = inhibition [2] 5.97% | activity change, negative = inhibition [9] 5.84% | activity, negative = inhibition [4] -6.11% | Potency [5] > 46 µM | Potency [6] > 9.22 µM | activity change, negative = inhibition [7] -0.552% [at 11.4 µM] | outcome [8]

O=C(O)[C@H](Cc1cnc[nH]1)N1C(=O)c2ccccc2C1=O
inactive: Potency [1] > 11.4 µM | activity change, negative = inhibition [2] -8.47% | activity change, negative = inhibition [9] 7.47% | activity, negative = inhibition [4] 4.43% | Potency [5] > 46 µM | Potency [6] > 9.22 µM | activity change, negative = inhibition [7] 41.7% [at 11.4 µM] | outcome [8]

N[C@@H](Cc1c[nH]c2cc([N+](=O)[O-])ccc12)C(=O)O
inactive: Potency [1] > 11.4 µM | activity change, negative = inhibition [2] -8.44% | activity change, negative = inhibition [9] 5.87% | activity, negative = inhibition [4] 10.4% | Potency [5] > 46 µM | Potency [6] > 9.22 µM | activity change, negative = inhibition [7] 4.66% [at 11.4 µM] | outcome [8]

O=[As](O)(O)c1ccc(NCc2ccccc2)cc1
inactive: Potency [1] > 11.4 µM | activity change, negative = inhibition [2] -4.31% | activity change, negative = inhibition [9] 11% | activity, negative = inhibition [4] 11.2% | Potency [5] > 46 µM | Potency [6] > 9.22 µM | activity change, negative = inhibition [7] 1.56% [at 11.4 µM] | outcome [8] | Potency [10]

O=C(Oc1ccc(S(=O)(=O)F)cc1F)c1ccccc1Cl
inactive: Potency [1] > 11.4 µM | activity change, negative = inhibition [2] -4.95% | activity change, negative = inhibition [9] 5.76% | activity, negative = inhibition [4] -0.302% | Potency [5] > 46 µM | Potency [6] > 9.22 µM | activity change, negative = inhibition [7] 2.49% [at 11.4 µM] | outcome [8]

CCOC(=O)c1ccc2[nH]c(-c3ccc(S(=O)(=O)F)cc3)cc(=O)c2c1
inactive: Potency [1] > 11.4 µM | activity change, negative = inhibition [2] -7.65% | activity change, negative = inhibition [9] 25.8% | activity, negative = inhibition [4] -0.749% | Potency [5] > 46 µM | Potency [6] > 9.22 µM | activity change, negative = inhibition [7] 3.3% [at 11.4 µM] | outcome [8]

S=P(C1CCCCC1)(C1CCCCC1)[C@H](c1cccnc1)N1CCCC1
inactive: Potency [1] > 11.4 µM | activity change, negative = inhibition [2] 10.9% | activity change, negative = inhibition [9] 5.74% | activity, negative = inhibition [4] -1.57% | Potency [5] > 46 µM | Potency [6] > 9.22 µM | activity change, negative = inhibition [7] 0.158% [at 11.4 µM] | outcome [8] | activity change, positive = activation [12] -61.4% [at 11.4 µM]
active: Potency [11] 3.16 µM | Potency [13] 1.26 µM

CC(C)[C@@H](Br)C(=O)NCC(=O)O
inactive: Potency [1] > 11.4 µM | activity change, negative = inhibition [2] 5.1% | activity change, negative = inhibition [9] 0.167% | activity, negative = inhibition [4] 11.3% | Potency [5] > 46 µM | Potency [6] > 9.22 µM | activity change, negative = inhibition [7] 4.52% [at 11.4 µM] | outcome [8]

NC1(P(=O)(O)O)CCCCC1
inactive: Potency [1] > 11.4 µM | activity change, negative = inhibition [2] 11.8% | activity change, negative = inhibition [9] -8.61% | activity, negative = inhibition [4] 4.3% | Potency [5] > 46 µM | Potency [6] > 9.22 µM | activity change, negative = inhibition [7] 5.68% [at 11.4 µM] | outcome [8]

O=P(O)(OP(=O)(O)c1ccccc1)c1ccccc1 (tested in a mixture with another compound)
inactive: Potency [1] > 11.4 µM | activity change, negative = inhibition [2] -8.54% | activity change, negative = inhibition [9] -3.07% | activity, negative = inhibition [4] 2.23% | Potency [5] > 46 µM | Potency [6] > 9.22 µM | activity change, negative = inhibition [7] 3.03% [at 11.4 µM] | outcome [8]
